Shown is part of a subset that was picked to be rich in hits.
HIV RNase H inh-1 – blocks HIV-1 RNase H cleavage of RNA/DNA duplex | P04585 | RT-RNase H RNA/DNA duplex cleavage, fluorescence | inhibition, % at 10 µM | hit rate 1.9% among 65,000 | AID 565; in the data active = inhibition above about 50%
RmlC RmlD mix – RmlC/RmlD inhibition, mixture screen; RmlC/RmlD coupled enzyme inhibition, 384-well mixture HTS; inhibition, % at 5.5 µM; hit rate 0.39% among 110,000; in the data active = inhibition above about 30%, passing the limit was not always enough; inconclusive = no clear call, values can overlap the other calls
HIV RNase H inh-2 – confirmation of HIV-1 reverse transcriptase RNase H inhibitors. shares compounds with HIV RNase H inh-1. Recombinant RT RNase H, fluorescent RNA/DNA duplex cleavage. inhibition, % at 10 µM. hit rate 39% among 1,000; in the data active = inhibition above about 48%; inconclusive = no clear call, values can overlap the other calls
Of the large screens only hits and unclear results are named; the others gave an inactive call (follow-up assays come after a bar, where shown).

Cc1cccc(C(C#N)c2nc3ccccc3nc2C(F)(F)F)c1 (stereo not drawn)	none (no result: HIV RNase H inh-1)
COc1ccc(N2C(=O)C(Cl)=C(N3CCCC3)C2=O)cc1	HIV RNase H inh-1 52.3 | HIV RNase H inh-2 inactive
CC(C)CC(C(=O)Nc1ccc2c(c1)OCCO2)N1C(=O)c2ccccc2C1=O (stereo not drawn)	none
COc1ccc(OC)c(C2CC(=O)N3CN(c4cccc(Cl)c4C)CSC3=C2C#N)c1 (stereo not drawn)	none
COC(=O)c1cc2sc(Cl)cc2n1CC(=O)N1CCCc2ccccc21	none
O=C1c2ccccc2C(=O)C1c1ccnc2ccccc12	none (no result: HIV RNase H inh-1)
NC(CO)C(=O)NNCc1ccc(O)c(O)c1O (stereo not drawn)	none | HIV RNase H inh-2 inactive
S=C(c1ccc(N2CCCC2)cc1)N1CCCCC1	none
NS(=O)(=O)c1ccc(NC(=O)c2ccccc2C(=O)N2CCCCC2)cc1	HIV RNase H inh-1 76 | HIV RNase H inh-2 inactive
CCCCNC(=O)c1c(N)n(Cc2ccc3c(c2)OCO3)c2nc3ccccc3nc12	none (no result: HIV RNase H inh-1)
CCOC(=O)N1CCC(N2C(=O)c3ccccc3C2Nc2ccc3c(c2)OCCO3)CC1 (stereo not drawn)	none
Cc1cc(-c2nn3c(-c4ccccc4)nnc3s2)c2ccccc2n1	HIV RNase H inh-1 82 | HIV RNase H inh-2 63
Cc1cc(C(=O)CSc2nnc(-c3cccs3)n2Cc2ccccc2)c(C)n1C	none
CCOC(=O)CS(=O)(=O)c1nc(-c2ccccc2)cc(C(F)(F)F)n1	none
Cc1cccnc1-n1c(CN2C(=O)c3ccccc3C2=O)nc2ccccc2c1=O	none
N#CC1=C(N)SC(N)=C(C#N)C1c1ccnc2ccccc12	HIV RNase H inh-1 65 | HIV RNase H inh-2 60
C=CCNC(=O)c1c(N)n(-c2ccc3c(c2)OCO3)c2nc3ccccc3nc12	HIV RNase H inh-1 57 | HIV RNase H inh-2 54
c1ccc(-c2cc(-c3nn4c(-c5ccco5)nnc4s3)c3ccccc3n2)cc1	HIV RNase H inh-1 75 | HIV RNase H inh-2 inactive
COc1cc(C2C(=O)N(C3CCCC3)CC(=O)N2Cc2ccco2)ccc1OC(C)C (stereo not drawn)	none
CCOC(=O)c1c(NC(=O)CNCCOC)sc2c1CCCC2	none (no result: HIV RNase H inh-1)
Cc1ccccc1N1C(=O)C(Cl)=C(N2CCN(c3ccccc3)CC2)C1=O	none
CCOC(=O)c1c(N)sc(=S)c2c1CCC2	none
CN1CCN(C2=C(Cl)C(=O)N(c3ccc(Cl)c(Cl)c3)C2=O)CC1	HIV RNase H inh-1 96.3 | HIV RNase H inh-2 73.5
O=C(Nc1ccc(Cl)cn1)Nc1ccccc1F	none (no result: HIV RNase H inh-1)
Oc1ccc2c(c1)C1CCCC1(N1CCOCC1)O2 (stereo not drawn)	HIV RNase H inh-1 67.5 | HIV RNase H inh-2 inactive
Cc1cc(N=CC2=C(O)CC(C)(C)CC2=O)no1	none
COc1cccc(C2CC(=O)N3CN(c4cccc(Cl)c4C)CSC3=C2C#N)c1OC (stereo not drawn)	none
O=C(CC1C(=O)NCCN1C(=O)Nc1ccccc1)Nc1ccc2c(c1)OCO2 (stereo not drawn)	none
C1=C(c2ccc(-c3ccccc3)cc2)Nc2ncnn2C1c1ccco1 (stereo not drawn)	HIV RNase H inh-1 89.7 | HIV RNase H inh-2 51.7
COC(=O)C(N)Cc1ccc(O)c(O)c1 (stereo not drawn)	none (no result: HIV RNase H inh-1)
CC(C)OC(=O)c1c(N)sc2c1CCCC2	HIV RNase H inh-1 87 (no result: RmlC RmlD mix) | HIV RNase H inh-2 inconclusive
CC(Cc1ccccc1)C(=O)NCCO (stereo not drawn)	none (no result: HIV RNase H inh-1)
CCN(CCCNC(=O)CN1C(=O)COc2ccccc21)c1cccc(C)c1	none
COc1ccc(C2=CC(c3cc(OC)c(OC)c(OC)c3)NC(=S)N2)cc1 (stereo not drawn)	none (no result: HIV RNase H inh-1)
CC1(C)CC(=O)C(C(C2=C(O)CC(C)(C)CC2=O)c2cccc(O)c2)C(=O)C1 (stereo not drawn)	none
CCOC(=O)c1c(N)ssc1=S	HIV RNase H inh-1 85.0 | HIV RNase H inh-2 inconclusive
CCN(CC)C(=O)Cn1c(=O)n(-c2ccccc2)c(=O)c2c3c(sc21)CCC3	none (no result: HIV RNase H inh-1)
COCCNC(=O)c1c(N)sc2c1CCCC2	HIV RNase H inh-1 63 | HIV RNase H inh-2 inactive
CNC(=O)c1c(NC(=O)c2ccc(N3C(=O)CCC3=O)cc2)sc2c1CCCC2	none (no result: HIV RNase H inh-1)
O=C1C2C3C=CC(C3)C2C(=O)N1c1nc2ccccc2s1 (stereo not drawn)	none (no result: HIV RNase H inh-1)
Cc1nn(Cc2c(F)c(F)c(F)c(F)c2F)c(C)c1NC(=O)c1c(-c2ccccc2)nn(-c2ccccc2)c1C	none (no result: HIV RNase H inh-1)
CCC(NC(=O)N(Cc1ccccc1)Cc1ccc2c(c1)OCO2)(C(F)(F)F)C(F)(F)F	none (no result: HIV RNase H inh-1)
O=C(/N=C1\NC(=O)C(F)(C(F)(F)F)S1)NC1CCCCC1 (stereo not drawn)	HIV RNase H inh-1 86.7 | HIV RNase H inh-2 inactive
Cc1cc(C)c(NC(=O)Cn2c(=O)n(Cc3ccco3)c(=O)c3ccccc32)c(C)c1	HIV RNase H inh-1 69.0 | HIV RNase H inh-2 72.8
O=S(=O)(c1ccc(S(=O)(=O)N2CCCN(Cc3ccccc3)C2)cc1)N1CCCCCC1	none
CC(=O)C1=C(C)NC(SCC(N)=O)=C(C#N)C1c1sccc1C (stereo not drawn)	none (no result: HIV RNase H inh-1)
Cc1ccc(C)c(S(=O)(=O)Nc2ccc3sc(C)nc3c2)c1	none (no result: HIV RNase H inh-1)
CCOC(=O)CC(NC(=O)c1ccco1)c1ccc(C)cc1 (stereo not drawn)	none (no result: HIV RNase H inh-1)
N#CCC(=O)Nc1sc2c(c1C(N)=O)CCCC2	none
CNC(=O)c1c(N)sc2c1CCCCC2	HIV RNase H inh-1 84 | HIV RNase H inh-2 inconclusive

Screens as filed in PubChem.
